ELG1 genotox: qHTS screen for small molecules that induce genotoxicity in human embryonic kidney (HEK293T) cells expressing luciferase-tagged ELG1; HEK293T ELG1-luciferase reporter, luminescence, 16 h; Potency, µM (top dose mostly 46 µM), hits mostly activators; 1.3% of 330,000 active; note: nearly all actives have a fitted effect of over 60% in size
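Quantitative HTS format in 1536-well plates. HEK293T ELG1-luciferase reporter cells receive test compound and are incubated 16 hr at 37 °C, 5% CO2; ONE-Glo added, 30 min room temperature, then luminescence read.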
Rab9 prom act: qHTS Assay for Rab9 Promoter Activators; Huh7 Rab9 promoter-luciferase reporter, luminescence, 24 h; Potency, µM (series often up to 9.22 µM), hits mostly activators; 2.8% of 320,000 active; AID 485297, 2010; note: nearly all actives have a fitted effect of over 60% in size
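Measured in stably transfected Huh7 cells bearing a Rab9 promoter–luciferase construct: 24 h compound treatment at 37 °C, followed by luminescence detection.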
FLuc modulator: qHTS profiling assay for firefly luciferase inhibitor/activator using purifed enzyme and Km concentrations of substrates (counterscreen for miR-21 project) | purified FLuc, Km substrates, luminescence inhibition | Potency, µM (series often up to 57.5 µM), actives largely listed as inhibitors | 6.9% of 360,000 active | AID 588342, 2011; note: nearly all actives have a fitted effect of over 55% in size
Target sequence (P08659 whole entry, looked up): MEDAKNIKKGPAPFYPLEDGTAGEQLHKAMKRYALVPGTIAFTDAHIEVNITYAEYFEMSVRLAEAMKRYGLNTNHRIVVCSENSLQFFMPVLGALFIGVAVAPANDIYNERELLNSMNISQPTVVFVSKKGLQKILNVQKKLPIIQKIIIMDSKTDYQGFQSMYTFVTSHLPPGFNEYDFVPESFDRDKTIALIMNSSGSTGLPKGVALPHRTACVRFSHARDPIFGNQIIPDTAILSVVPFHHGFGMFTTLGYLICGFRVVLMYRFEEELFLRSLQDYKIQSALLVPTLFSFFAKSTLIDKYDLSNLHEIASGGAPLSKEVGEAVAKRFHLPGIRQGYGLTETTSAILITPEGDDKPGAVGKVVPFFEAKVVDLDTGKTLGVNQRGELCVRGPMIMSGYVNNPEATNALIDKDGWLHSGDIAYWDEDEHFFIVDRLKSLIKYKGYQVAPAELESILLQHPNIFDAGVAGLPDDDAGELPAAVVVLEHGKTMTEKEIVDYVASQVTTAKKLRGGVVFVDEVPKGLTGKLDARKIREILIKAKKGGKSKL
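Purified P. pyralis luciferase (10nM final) with 10uM D-luciferin and 10uM ATP (Km levels) in 50mM Tris acetate pH 7.5, 10mM Mg acetate, 0.01% Tween-20, 0.05% BSA; qHTS 6-point titration, ~60 µM downward; luminescence read.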
NPC1 promoter act: qHTS Assay for NPC1 Promoter Activators | Huh7 NPC1 promoter luciferase reporter, 24 h | Potency, µM (series often up to 9.22 µM), hits mostly activators | 2.4% of 320,000 active; note: nearly all actives have a fitted effect of over 60% in size
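Compounds in DMSO were transferred onto Huh7 NPC1-luciferase reporter cells pre-incubated 2 h; after 24 h at 37 °C, Amplite reagent was dispensed and luminescence recorded 10 min later.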
SMN2 splice enh: qHTS Assay for Enhancers of SMN2 Splice Variant Expression | HEK293 SMN2-luciferase splicing reporter, luminescence, 30-36 h | AID 1458, 2008 | Potency, µM (doses to about 46.1 µM), hits mostly activators | 2.8% of 210,000 active; note: nearly all actives have a fitted effect of over 55% in size
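qHTS luciferase splicing reporter: luminescence rises when SMN2 exon 7 is included in transfected HEK293 cells. Compound exposure lasted 30-36 h at 37C, with 4.5 mM final sodium butyrate as control, followed by a ONE-Glo read.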
Hits are given with their value; n = inactive; u = inconclusive; x = no result shown; [ ] = remark or other dose. In the library only some 7.4% were active in any assay of this set; here they are far more common. Calls come from the whole dose curve; as a rule, active = well fitted curve in the direction sought with a large enough effect; inconclusive = small, poorly fitted or top-dose-only effect, or another doubt; inactive = no such curve, though single readings can be large; an effect the other way counts as inactive or inconclusive.

SMILES	ELG1 genotox	Rab9 prom act	FLuc modulator	NPC1 promoter act	SMN2 splice enh
COC1=C(OC)C(=O)c2ccccc2C1=O	x	n	x	n	n
COc1ccc(-n2c(C)cc(/C=C3/SC(=S)N(C)C3=O)c2C)cc1	10.3µM	u	3.38µM	u	n
N[C@H](C(=O)O)c1ccc(C(=O)O)cc1	x	x	x	x	n
CC(C)(C)c1ccc(C(=O)NCCC(=O)Nc2cc(Cl)ccc2N2CCOCC2)cc1	n	n	21µM	n	x
CC1CCCCN1C(=O)COC(=O)c1n[nH]c2ccccc12 (stereo not drawn)	18µM	u	15µM	n	n
COc1ccc(Cn2c(CCC(=O)Nc3ccc(OC)c(Cl)c3)nc3cccnc32)cc1	x	x	n	x	n
CNc1nc(-c2ccc([N+](=O)[O-])cc2)cs1	n	u	12µM	u	n
O=C(Nc1ccccc1F)c1ccc(C(=O)c2ccccc2)cc1	u	3.5µM	11µM	2.8µM	x
O=C(O)c1cc(-c2ccc(Cl)s2)nc2ccccc12	n	n	15µM	n	u
COc1ccc(/C=N\NC(=O)C2=NNC(=O)C2C)cc1 (stereo not drawn)	u	u	6µM	u	n
COc1cc(C(=O)Nc2scc(-c3ccc(Br)cc3)c2C(=O)O)cc(OC)c1OC	n	n	n	n	x
Cc1cc(C)c2c(N)c(C(=O)c3ccc(Br)cc3)oc2n1	n	n	u	n	x
CCc1ccc(-c2cc(C(=O)Nn3cnnc3)c3ccccc3n2)cc1	u	u	0.067µM	u	u
COc1ccc(CNc2nc(-c3ccccc3OC)nc3ccccc23)c(OC)c1	x	x	x	x	n
O=C(Nc1nccs1)c1ccc(Br)c(S(=O)(=O)N2CCCC2)c1	n	n	u	n	x
COc1ccc(NC(=O)c2cccn(CC=C(C)C)c2=O)cc1	n	1.6µM	17µM	u	n
COc1ccccc1N1CCN(C2CCCN(C(=O)CC(F)(F)F)C2)CC1 (stereo not drawn)	n	n	n	n	x
COc1ccc(/C=C/C(=O)c2ccc(O)cc2O)cc1OC	x	x	x	x	n
COc1ccc(OC)c(C(C(=O)NC2CCCCC2)N(Cc2ccco2)C(=O)c2ccccn2)c1 (stereo not drawn)	n	n	n	n	x
COc1ccc(-c2nn(C)c3sc(C(=O)Nc4cc(OC)c(OC)c(OC)c4)cc23)cc1OC	x	x	8.5µM	x	u
O=C(CSc1nnc(-c2ccccc2F)o1)NC1CC1	n	x	x	x	x
Clc1ccc(Sc2cnc3ccccc3n2)cc1	x	x	15.1µM	x	n
CCOC(=O)Cc1csc(NC(=O)COc2c(C)cccc2C)n1	n	n	u	n	n
O=C(NC1=NCCS1)c1cc(-c2ccc(-c3ccccc3)cc2)nc2ccccc12	n	1.8µM	0.85µM	4µM	n[1.84 µM]
COC(=O)[C@]1(Cc2ccccc2)N[C@H](c2ccc(-c3ccc4c(c3)OCO4)cc2)[C@@H]2C(=O)N(C)C(=O)[C@@H]21	n	n	u	n	x
SMILES	ELG1 genotox	Rab9 prom act	FLuc modulator	NPC1 promoter act	SMN2 splice enh
C[C@H]1CN=C(Nc2ccccc2)N1CC1CCCCCC1	n	n	n	n	x
CCOc1cc(/C=N/O)cc(Br)c1OCC	n	n	n	n	n
CCOc1nc(Nc2ccc(OC)cc2OC)nc(OCC)n1	n	n	n	n	x
CCCCCn1c(=O)[nH]c2cc(C(=O)NCCCN3CCCCC3CC)ccc2c1=O (stereo not drawn)	n	n	n	n	x
CCN(CC)S(=O)(=O)c1nnc(NC(=O)c2ccc(Br)cc2)s1	x	x	n	x	x
C/C(=N\Nc1ccccn1)c1ccc(C#N)cc1	n	n	u	n	n
O=C(O)/C=C\C(=O)Nc1ccc(N2CCN(c3ccc(Cl)cc3)CC2)cc1	n	n	15µM	n	x
COc1ccc(NC(=O)CSc2ccc3nc(-c4ccccc4)cn3n2)cc1OC	x	x	n	x	x
Brc1ccc(OCCCOc2cccc3cccnc23)cc1	n	n	u	n	x
Cc1ccc(NC(=S)NC(=O)C2CCCC2)cc1C	u	2.5µM	11µM	3.2µM	x
COc1ccc(/C(C)=N/NS(=O)(=O)c2ccccc2)c(OC)c1	n	n	n	n	n
Cc1ccc(NC(=O)O/N=C/c2ccc(N(C)C)cc2)cc1	n	n	12µM	u	x
COc1ccc(/C=C/C(=O)C2C(=O)C=C(C)OC2=O)cc1O (stereo not drawn)	u	n	6µM	u	n

Assay outcomes from PubChem.
